Shown are actives, neighbours in structure and some others; about 1.3% of the full set was active somewhere.
PKA-R1A act: PKA-R1A complex activation | P00514+P68181 | PKA-R1A dissociation, Cy5-IP20 fluorescence polarization; scaled: DMSO 0%, 113 µM cGMP 100% | activation, % at 11.4 µM | 340,000 compounds, 0.083% hits | AID 504707;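 active means percent activation above the mean of all tested compounds plus 3 SD, cut at about 19% in these data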;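 further: higher means more PKAc released from R1A so a rise in polarization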
E coli Lon inh: inhibitors of E. coli Lon protease | AID 602123 | purified E. coli Lon protease, fluorescence polarization | P0A9M0 | inhibition, % at 7.94 µM | 360,000 compounds, 0.42% hits; in the data active means inhibition above about 13%, passing the limit was not always enough;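 further: 0% = enzyme with probe and DMSO and 100% = no enzyme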
Rin1 Abl inh: human Rin1-Abl interaction inhibition. TR-FRET Rin1/Abl binding, biochemical. inhibition, % at 7.35 µM. 360,000 compounds, 0.4% hits; in the data active means inhibition above about 5%, passing the limit was not always enough
PKA-R2B activ: PKA-R2B complex activation; AID 504700; activation, % at 11.4 µM; 340,000 compounds, 0.079% hits; PKA-R2B holoenzyme dissociation, Cy5-IP20 fluorescence polarization; R2B truncated from residue 108, S112A mutant; 0% DMSO only, 100% 113 µM cGMP;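 active means activation above a cutoff set at the mean over all compounds plus 3 SD, cut at about 18% in these data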;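 further: higher means more holoenzyme dissociation and a rise in polarization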
IDE inh: inhibitors of human insulin-degrading enzyme in cells. P14735. HEK cells, FAbetaB cleavage, fluorescence polarization. 320,000 compounds, 0.41% hits. inhibition, % at 5.59 µM. AID 434962;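 active means percent inhibition above the average of all tested compounds plus 3 SD, set per screening campaign, cut at about 16% in these data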;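 further: IDE supplied by intact live HEK cells; FP after avidin binding of uncleaved biotin substrate so inhibition keeps polarization high; 0% = DMSO wells and 100% = 60 µM reference IDE inhibitor Ii1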
Target sequence (P14735 whole entry, looked up): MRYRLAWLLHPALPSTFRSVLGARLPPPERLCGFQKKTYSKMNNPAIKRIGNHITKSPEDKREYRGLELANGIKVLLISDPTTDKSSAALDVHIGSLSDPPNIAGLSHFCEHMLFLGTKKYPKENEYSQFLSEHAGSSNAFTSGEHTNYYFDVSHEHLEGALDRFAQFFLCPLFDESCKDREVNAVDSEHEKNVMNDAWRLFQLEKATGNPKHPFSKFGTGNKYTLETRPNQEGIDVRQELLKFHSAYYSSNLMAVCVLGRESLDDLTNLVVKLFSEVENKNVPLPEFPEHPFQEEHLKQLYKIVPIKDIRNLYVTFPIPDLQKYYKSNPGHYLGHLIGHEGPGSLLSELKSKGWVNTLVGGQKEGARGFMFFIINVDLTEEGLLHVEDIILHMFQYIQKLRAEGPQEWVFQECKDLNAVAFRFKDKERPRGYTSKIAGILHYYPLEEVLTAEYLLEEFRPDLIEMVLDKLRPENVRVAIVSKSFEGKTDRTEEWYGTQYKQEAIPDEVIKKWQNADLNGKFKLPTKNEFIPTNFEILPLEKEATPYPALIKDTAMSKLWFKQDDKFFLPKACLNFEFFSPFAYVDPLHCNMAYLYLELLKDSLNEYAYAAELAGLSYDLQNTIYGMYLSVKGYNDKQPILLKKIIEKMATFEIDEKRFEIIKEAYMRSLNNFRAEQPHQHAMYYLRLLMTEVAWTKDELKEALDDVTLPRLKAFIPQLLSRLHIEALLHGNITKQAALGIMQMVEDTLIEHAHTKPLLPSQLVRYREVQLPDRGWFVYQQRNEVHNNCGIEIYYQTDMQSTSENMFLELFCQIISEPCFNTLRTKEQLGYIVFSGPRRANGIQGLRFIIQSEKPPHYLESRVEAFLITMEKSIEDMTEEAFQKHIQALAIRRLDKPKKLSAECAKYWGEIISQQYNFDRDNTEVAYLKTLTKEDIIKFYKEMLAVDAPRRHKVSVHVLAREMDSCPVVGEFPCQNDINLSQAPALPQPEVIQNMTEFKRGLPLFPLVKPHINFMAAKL
IDE cell activ: IDE (human) activation, cell-based. P14735. HEK cells, FAbeta-B cleavage, fluorescence polarization; 0% vehicle, 100% cell-free pure enzyme wells. activation, % at 5.96 µM. 340,000 compounds, 0.073% hits;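 active means activation above the mean of all tested compounds plus 3 SD, set per screening campaign, cut at about 17% in these data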
Rin1-Abl confirm: confirmation of inhibitors of human Rin1-Abl interaction; TR-FRET Rin1-Abl binding, purified proteins; inhibition, % at 7.35 µM; shares compounds with Rin1 Abl inh; 1,300 compounds, 49% hits; AID 602124
GFP quench: quenches GFP fluorescence, counter-screen for Rin1-Abl inhibitors; 1,300 compounds, 8.5% hits; inhibition, % at 6.75 µM; inhibitors/quenchers counterscreen; shares compounds with Rin1 Abl inh;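 further: ABL1-eGFP fusion protein alone without its partner RIN1-SBP; 0% = protein with vehicle and 100% = wells lacking protein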
GFP quench DR: counter-screen for Rin1-Abl inhibitors: GFP quenchers, dose response; AID 602182; GFP fluorescence interference/quenching counterscreen; shares compounds with Rin1 Abl inh; IC50, µM; 230 tested, under 10 active; call rule not given here;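 further: ABL1-eGFP fusion protein alone without its RIN1 binding partner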
Starred values were filed as active, the others as inactive. Unless noted, no stated cut-off is given here; in the data, active means inhibition above about 6.5%; inactive means the rest.

For O=C(c1ccccc1)c1ccc(OCC(O)CN2CCN(S(=O)(=O)N3CCCCC3)CC2)cc1 (stereo unspecified) the results were PKA-R1A act -13, E coli Lon inh -7, Rin1 Abl inh 6.7*, PKA-R2B activ 5, IDE inh 2, IDE cell activ -4, Rin1-Abl confirm 0 and GFP quench 0.
NC(=O)[C@H](Cc1cc2ccccc2s1)NC(=O)[C@@H]1CC2(CC(c3cccc(NC(=O)[C@@H]4CCC(=O)N4)c3)=NO2)CN1C(=O)/C=C/Sc1ccccc1 (stereo partly specified) was read as PKA-R1A act -12, E coli Lon inh 2, Rin1 Abl inh 1, PKA-R2B activ -5, IDE inh -2 and IDE cell activ 7.
`Cc1cc(C)cc(OCc2nnc(SCC(=O)c3ccc(Br)cc3)o2)c1` gave PKA-R1A act 3, E coli Lon inh -13, Rin1 Abl inh 4.7*, PKA-R2B activ -2, IDE inh -3, IDE cell activ 0, Rin1-Abl confirm 1 and GFP quench -1.
For COc1ccccc1CNC(=O)C1CCCN(S(=O)(=O)c2cccc3nsnc23)C1 (stereo unspecified) the results were PKA-R1A act -5, E coli Lon inh -2, Rin1 Abl inh -3, PKA-R2B activ 2, IDE inh 1 and IDE cell activ -3.
O=C(O)c1cccc2c1C(=O)c1cc(Br)ccc1S2(=O)=O was read as PKA-R1A act -4, E coli Lon inh 1, Rin1 Abl inh 3, PKA-R2B activ 2, IDE inh -1 and IDE cell activ 0.
Cc1ccc(CCNC(=O)c2ccc(NC3=NC4CS(=O)(=O)CC4S3)cc2)cc1 (stereo unspecified) was read as PKA-R1A act 5, E coli Lon inh -10, Rin1 Abl inh 8.5*, PKA-R2B activ -5, IDE inh 10, IDE cell activ -4, Rin1-Abl confirm 9.3* and GFP quench 0.
C=CCc1cc(/C=N/n2cnnc2)cc(OCC)c1O was read as PKA-R1A act -2, E coli Lon inh -7, Rin1 Abl inh -1, PKA-R2B activ 2, IDE inh 7 and IDE cell activ 3.
`O=C(c1ccc(O)cc1)c1ccc(O)cc1O` gave PKA-R1A act -5, E coli Lon inh 1, Rin1 Abl inh 0, PKA-R2B activ -5, IDE inh 1 and IDE cell activ 5.
`COc1cccc(-n2c(Cc3cc(=O)[nH]c(=O)[nH]3)nnc2SCC(=O)NC2CCCCC2)c1` gave PKA-R1A act -19, E coli Lon inh 8, Rin1 Abl inh -2, PKA-R2B activ 6, IDE inh 2 and IDE cell activ 3.
`Cc1ccc(Cl)cc1S(=O)(=O)N1CCC(C(=O)NC2CCN(Cc3ccccc3)CC2)CC1` gave PKA-R1A act 8, E coli Lon inh 1, Rin1 Abl inh 15*, PKA-R2B activ 1, IDE inh 2, IDE cell activ -1, Rin1-Abl confirm -2 and GFP quench 1.
`CCOC(=O)CCCCCC(=O)Nc1ccc2c(c1)C(=O)N([C@@H](C)CO)C[C@@H](C)[C@H](CN(C)S(=O)(=O)c1cccs1)OCCCC[C@H](C)O2` gave PKA-R1A act 4, E coli Lon inh -10, Rin1 Abl inh 8.2*, PKA-R2B activ -4, Rin1-Abl confirm 6 and GFP quench -1.
Screening Cc1cccc(NC(=S)N2N=CCC2c2ccccc2)c1 (stereo unspecified) returned PKA-R1A act 4, E coli Lon inh -8, Rin1 Abl inh -2, PKA-R2B activ 3, IDE inh 1 and IDE cell activ 3.
O=C(Cn1ccn(-c2ccc(F)c(F)c2)c(=O)c1=O)NCCc1ccccc1 was read as PKA-R1A act -10, E coli Lon inh 4, Rin1 Abl inh 1, PKA-R2B activ -7, IDE inh -1 and IDE cell activ 6.
`CCCn1nc(C(=O)N(C)CC(=O)Nc2ccc(OCC)c(OCC)c2)c2ccccc2c1=O` gave PKA-R1A act 3, E coli Lon inh 3, Rin1 Abl inh 21*, PKA-R2B activ 3, IDE inh 6, IDE cell activ 2, Rin1-Abl confirm 34*, GFP quench 1 and GFP quench DR >68.
`Cc1nnc(SCCOc2ccccc2)s1` gave PKA-R1A act -6, E coli Lon inh 3, Rin1 Abl inh 11*, PKA-R2B activ 6, IDE inh 1, IDE cell activ 9, Rin1-Abl confirm 7.9* and GFP quench 1.
Screening CCOc1ccccc1/C=N/NC(=O)c1cc(C(C)C)[nH]n1 returned PKA-R1A act 4, E coli Lon inh -7, Rin1 Abl inh -1, PKA-R2B activ 0, IDE inh 5 and IDE cell activ -1.
CC(=O)c1ccccc1C(=O)N1CCCC(CCC(=O)N2CCN(c3ccccn3)CC2)C1 (stereo unspecified) was read as PKA-R1A act -4, E coli Lon inh -4, Rin1 Abl inh 7.9*, PKA-R2B activ -7, IDE inh 12, IDE cell activ 3, Rin1-Abl confirm -1 and GFP quench 0.
Screening CC1(c2nnc(-c3ccc(Cl)cc3)o2)CC(c2ccncc2)=NO1 (stereo unspecified) returned PKA-R1A act 3, E coli Lon inh 9, Rin1 Abl inh 4, PKA-R2B activ -16, IDE inh -1 and IDE cell activ 1.
For COc1cc(C(=O)Nc2ccc(S(=O)(=O)N3CCOCC3)cc2)c([N+](=O)[O-])cc1OC the results were PKA-R1A act 4, E coli Lon inh -6, Rin1 Abl inh 11*, PKA-R2B activ 1, IDE inh 3, IDE cell activ 1, Rin1-Abl confirm 0 and GFP quench 0.
CC(C)n1cc(CN2CCC(C(=O)Nc3cccc(-c4cscn4)c3)CC2)cn1 was read as PKA-R1A act -4, E coli Lon inh -5, Rin1 Abl inh 11*, PKA-R2B activ -9, IDE inh 7, IDE cell activ 5, Rin1-Abl confirm 24*, GFP quench 1 and GFP quench DR >68.
Screening Cc1nnc(NC(=O)c2ccc(S(=O)(=O)N3CCc4ccccc4C3)cc2)o1 returned PKA-R1A act 0, E coli Lon inh 2, Rin1 Abl inh 2, PKA-R2B activ 0, IDE inh -2 and IDE cell activ 2.
Screening O=C(/C=C/c1ccc(O)c(O)c1)OC1C(O)CC(OC(=O)/C=C/c2ccc(O)c(O)c2)(C(=O)O)CC1O (stereo unspecified) returned PKA-R1A act -5, E coli Lon inh -6, Rin1 Abl inh 23*, PKA-R2B activ -2, IDE inh 0, IDE cell activ 3, Rin1-Abl confirm 31*, GFP quench 2 and GFP quench DR >68.
